High-throughput results deposited in PubChem BioAssay by ICCB-Longwood Screening Facility, Harvard Medical School.
VACV E9 pol inh: inhibitors of vaccinia virus processive DNA synthesis (E9 polymerase). normalized absorbance, % (concentration not given with the values). in vitro processive DNA synthesis, absorbance read-out; stronger effect = lower value. actives 0.94% (n = 46,000); in the data active = normalized absorbance mostly below about 85%, no sharp cut-off; inactive = mostly above about 86%
Large screens that a line does not name were inactive. Shown is part of a subset that was picked to be rich in hits.

CCN1CCN(CCCNC(=O)c2ccc3nc(/C=C(\O)c4ccc(OC)cc4)c(=O)[nH]c3c2)CC1	VACV E9 pol inh 48
COc1ccc(-c2noc(-c3ccc(Cl)c(Cl)c3)n2)cc1	none
Cc1ccc(OCCSc2ncnc3ccccc23)cc1	none
O=C(Nc1cccc(C(F)(F)F)c1)C(F)(F)F	none
CN(C)/C=C/C=C1C(=O)CCCC1=O	VACV E9 pol inh 45
CN1/C(=C/C=C/c2oc3ccccc3[n+]2C)Oc2ccccc21	VACV E9 pol inh 89
CCOC(=O)c1oc2ccccc2c1NC(=O)c1ccc(S(=O)(=O)N(C)C)cc1	none
Cc1nc2sccn2c(=O)c1S(=O)(=O)NCCC(C)C	none
CN(C)CC(O)Cn1c2ccccc2c2ccccc21 (configuration not stated)	none
Cc1nc(C(=O)Oc2ccc(Cl)cc2)sc1C(=O)Oc1ccc(Cl)cc1	none
COc1ccc(CSC2=C(C#N)C(=O)NC3(CCCCC3)S2)cc1	VACV E9 pol inh 71
CCOC(=O)Cn1c2c(sc1=O)C(c1ccc(Cl)cc1)C1C3CCC(C3)C1S2 (configuration not stated)	none
O=c1cc(CO)oc(CN2CCOCC2)c1O	none
CCOc1ccccc1C1C(C#N)=C(SC)NC2=C1C(=O)CCC2 (configuration not stated)	none
COC(=O)N1N=C(CC(C)C)CC1(O)C(F)(F)F (configuration not stated)	none
CCOc1ccccc1C(=O)NCc1ccc2[nH]c(C)cc2c1	none
Cc1nn(-c2ccccc2)c2sc(C(=O)NC(C)C)cc12	none
O/N=C1/CCCc2nn(-c3ccccc3)nc21	none
CCN1CCCC1CNC(=O)c1noc2c1COc1ccc(C)cc1-2 (configuration not stated)	VACV E9 pol inh 63.3
CC(C(=O)O)N1C(=O)/C(=C\c2ccc(Br)cc2)SC1=S (configuration not stated)	none
N#CC(C#N)=C(N)SCc1ccccc1	none
COC(=O)c1cc2sc3ccccc3c2s1	none
Cc1ccc2[nH]c(=O)c(CN3CCOCC3)c(-c3ccccc3)c2c1	VACV E9 pol inh 66.7
CCC(C)NC(=O)Cn1c(=O)n(CC(=O)NCc2ccc(C)cc2)c(=O)c2sccc21 (configuration not stated)	none
c1ccc(CCNc2nc3ccccc3s2)cc1	none
CC[N+](CC)=c1scc(-c2ccccc2)s1	none
O=C(CSc1ncccn1)NC1CCCCCC1	none
COc1ccc(-c2nn(CO)c(=S)n2-c2ccccc2)cc1	none
Cc1cccn2c(=O)c3cc(C(=O)N(C)Cc4ccccc4)sc3nc12	none
O=C(COc1ccc(Cl)cc1)Nc1c(F)c(F)c(F)c(F)c1F	none
Cc1cc(NC(=O)NC(=O)c2ccc(F)cc2)n[nH]1	none
CN1C(=O)/C(=C\c2ccncc2)SC1=S	none
Cc1nnc(SCc2cn3cc(Br)ccc3n2)n1C	none
COc1ccc(-n2nc(C(=O)NCC(=O)NC3CCCCCC3)c3ccccc3c2=O)cc1Cl	none
COc1cc(OC)cc(C(=O)N=c2sc3cc(C)cc(C)c3n2C)c1	none
C=CCn1c(SCC(=O)c2ccc(C)cc2)nc2sc(CC)cc2c1=O	none
CCOc1ccccc1C(=O)NC1CCCCCC1	none
O=C(O)c1ccc2c(c1)N(Cc1ccc(Cl)cc1)CCS2	VACV E9 pol inh 72
COc1cccc(NC(=O)c2ccc(OC(=S)N3CCC(C)CC3)cc2)c1	none
C[n+]1cccc(C(=O)NO)c1	none
CC1CCN(C(=O)COC(=O)c2ccc(I)cc2)CC1	none
CC1CC(C)CN(S(=O)(=O)Cc2ccccc2)C1 (configuration not stated)	none
O=S(=O)(CCCCl)NC1CCN(Cc2ccccc2)CC1	none
CCOc1ccc(-c2nc3ccc(-c4nc5ccc(N6CCN(C)CC6)cc5[nH]4)cc3[nH]2)cc1	VACV E9 pol inh 23
S=C(Nc1ccccc1)Nc1ccccc1-c1nc2ccccc2[nH]1	VACV E9 pol inh 68.5
CCn1c2ccccc2c2nc3ccccc3nc21	VACV E9 pol inh 90.3
O/N=C/C1=C(Cl)c2ccccc2CC1	VACV E9 pol inh 78
Nc1ccc(Cc2ccncc2)cc1	none
O=C(O)c1c2ccccc2cc2ccccc12	none
COc1ccc2c(C)cc(SCC(=O)Nc3ccccc3)nc2c1	none
N#C/C(=C\Nc1ccc(C(N)=O)cc1)c1nc(-c2cccc3ccccc23)cs1	none
O=C1CCCN=C(N(C(=O)c2ccco2)c2ccc(F)cc2F)S1	none
N#C/C(=C\C(=O)O)c1cccs1	none
CCC1CCCCN1S(=O)(=O)c1c(C)cc(C)cc1C (configuration not stated)	none
Cn1c(-c2ccc3ccccc3n2)[n+](C)c2ccccc21	none
Cc1ccc(C(=O)NCO)cc1	none
N#CSCC(=O)c1cccs1	VACV E9 pol inh 60.9
COc1ccc2c(c1)c1nc(N(C)C)nc3c1n2CCN3C	VACV E9 pol inh 11
Cc1cccn2cc(-c3cccc(Br)c3)nc12	none
Cc1ccc2[nH]c(-c3ccccc3)c(CN3CCCC3)c(=O)c2c1	none
N#CC(C#N)=C(Nc1ccc(Br)cc1)SCc1ccc(F)cc1	none
FC(F)(F)c1cnc2c(-c3ccc(Cl)cc3Cl)onc2c1	none
Cc1ccccc1COc1ccc2oc(-c3ccccc3)c(C(=O)O)c2c1	VACV E9 pol inh 87
COc1ccc(C(=O)CNC2=NCCC2)cc1	none
COc1nc2c(C)cccc2cc1-c1noc(-c2ccc(C)cc2)n1	none
CCOc1ccc(-c2c(C#N)c(N)nc(SCC#N)c2C#N)cc1	none
CCOC(=O)c1ccc(CN(Cc2ccccc2C)S(=O)(=O)c2ccc3c(c2)OCCO3)cc1	none
CCN1/C(=C/c2sc3ccccc3[n+]2CCO)Sc2ccccc21	none
O=C(O)c1ccc(CSc2nc3ccccc3s2)cc1	none
CC1CN(C(=O)N2CCC(C(=O)O)CC2)c2cc(Cl)ccc2O1 (configuration not stated)	VACV E9 pol inh 67.7
O=C(C[n+]1cccc(/C=N/O)c1)NC12CC3CC(CC(C3)C1)C2	none
c1ccc(CN2CN=C(Nc3nc4ccccc4o3)NC2)cc1	none
COc1ccc(CNc2ccc(C)c(C)c2)cc1OC	none
CC(C)(C)NC(=O)N1CCN(c2cc(C(F)(F)F)ccn2)CC1	VACV E9 pol inh 78
Cc1cc(O)c(CN2CCN(C)CC2)c2oc(=O)c3ccccc3c12	VACV E9 pol inh 81.4
N/C(=N\S(=O)(=O)c1ccc(Br)cc1)c1ccc(Cl)cc1	none
Cc1cc(Cl)cc(Cl)c1CN(C)C(=O)c1cnc(Oc2ccc(Cl)cc2)cc1C(F)(F)F	none
CN(C)CC(O)Cn1c2ccc(Cl)cc2c2cc(Cl)ccc21 (configuration not stated)	VACV E9 pol inh 27.3
CN(C(=O)c1snc2ccc(Cl)cc12)c1ccccc1	none
Nc1nn(-c2ccc(Cl)cc2Cl)cc1-c1cccs1	none
COc1ccc2c(c1OC)C(=O)OC2[C@H]1c2c(cc3c(c2OC)OCO3)CCN1C (some centres not stated)	none
Cc1ccc2c(c1)N(C(=O)N1CCC(C(=O)O)CC1)CC(C)O2 (configuration not stated)	none
O=C(/C=C/c1ccccc1)/C=C/c1ccco1	none
O=C(NCCCN1CCOCC1)c1cn(-c2ccccc2)nc1-c1ccccc1	none
COc1ccc(CSc2ncn[nH]2)cc1	none
O=C(O)Cc1cn(-c2ccc(Cl)nn2)c2ccccc12	none
O=C1c2ccc(O)c(O)c2C(=O)c2c(O)ccc(O)c21	none
CC(=O)n1c2ccc(C)cc2c2nc3ccccc3nc21	none
CC(C)Cn1c(=S)[nH]c2ccccc21	none
Cc1nn(-c2ccccc2)c2sc(C(=O)NC(=S)NC3CCSC3=O)cc12 (configuration not stated)	none
O=c1ccc(-c2cccs2)n[nH]1	none
